In the library only some 6.3% were active in any assay of this set; here they are far more common.
tim10-1 inh: inhibits growth of tim10-1 mutant yeast. S. cerevisiae tim10-1 ts strain growth, BacTiter-Glo, 24 h. inhibition, % at 20 µM. 330,000 tested, 2.2% active. AID 463190;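 active = inhibition of at least 40%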;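 note: mutant grown at 25 °C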
tim23-1 inh: tim23-1 yeast growth inhibition; S. cerevisiae tim23-1 growth, BacTiter-Glo luminescence, 24 h; inhibition, % at 20 µM; 330,000 tested, 1.3% active; AID 463212;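 active = growth inhibition of the mutant yeast at or above 50%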;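 note: temperature-sensitive mutant grown at 25 °C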
MPTP inh: permeability transition pore inhibition | isolated mouse mitochondria, Ca2+ swelling absorbance, 30 min | inhibition, % at 10 µM | 360,000 tested, 1.4% active | AID 602449;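 active = inhibition of 50% or more, scaled per plate between neutral and stimulator controls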
TIM10 inh: inhibits growth of TIM10 yeast strain. S. cerevisiae TIM10 strain growth, BacTiter-Glo luminescence, 24 h. inhibition, % at 10 µM. 330,000 tested, 1.4% active. AID 463195;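 active = inhibition of 40% or more at the single tested concentration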;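 note: wild-type TIM10 isogenic control strain grown at permissive 25 °C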
Mdm2 MdmX PPI: disrupts the human Mdm2-MdmX interaction; O15151+Q00987; SaOS-2 split-luciferase Mdm2/MdmX complementation, luminescence; inhibition, % at 8 µM; 330,000 tested, 3% active; AID 485346;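 active = inhibition of at least 50% at 8 µM in the primary screen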
Mdm2-MdmX conf: confirmation of human Mdm2/MdmX interaction inhibitors; shares compounds with Mdm2 MdmX PPI; Mdm2-MdmX binding, luminescent assay; inhibition, % at 8 µM; 10,000 tested, 55% active; in the data active = inhibition above about 40%
Full FLuc ctr: full-length luciferase inhibition in Mdm2/MdmX counter-screen; shares compounds with Mdm2 MdmX PPI; inhibition, % at 8 µM; 6,200 tested, 77% active; SaOS-2 full-length luciferase counterscreen, luminescence;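 active = mean inhibition at 8 µM reaching about 37%, which flags the compound as non-specific, limit read from the data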;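 note: p53-null SaOS-2 cells with luciferase driven by a doxycycline-inducible promoter; compound on cells about two nights before reading with doxycycline added after day one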
Of the large screens only hits and unclear results are named; the others gave an inactive call (follow-up assays come after a bar, where shown).

O=C(CCN1CCN(C(c2ccccc2)c2ccccc2)CC1)N/N=C/c1ccc(O)cc1O	Mdm2 MdmX PPI 60.4 | Mdm2-MdmX conf 68.6 | Full FLuc ctr 36.5
OCCNc1ncnc2c1c(-c1ccccc1)c(-c1ccccc1)n2Cc1ccco1	none
O=C(C[C@H]1C[C@H](C(=O)N2CCOCC2)[C@@]2(CCC3CCCC3)c3[nH]c4cc(-c5ccco5)ccc4c3CCN2C1=O)NCc1cccc(C(F)(F)F)c1	none
COc1cccc(NC(=O)CSc2nc3c(sc4ccccc43)c(=O)n2CCCN2CCCC2)c1	Mdm2 MdmX PPI 89 | Mdm2-MdmX conf inactive
Cn1cc(C(=O)Nc2ccc(Cl)cc2)c(C(F)(F)F)n1	none
COC(=O)C[C@H]1CC[C@H](NC(=O)Nc2ccccc2F)[C@@H](CO)O1	none (no result: tim10-1 inh, tim23-1 inh, TIM10 inh, Mdm2 MdmX PPI)
CCC(=O)Nc1nc(C)c(-c2csc(Nc3cccc(O)c3)n2)s1	Mdm2 MdmX PPI 73 | Mdm2-MdmX conf inactive
Cc1ccc(C2C(C#N)=C(N)Oc3n[nH]c(-c4ccccc4)c32)o1 (centres undefined)	none (no result: tim10-1 inh, tim23-1 inh, TIM10 inh, Mdm2 MdmX PPI)
NC1(C#Cc2ccc3c(=O)c4ccccc4sc3c2)CCCCC1	none
COC(=O)C(C(=O)OC)c1ccccc1CNS(=O)(=O)c1ccc(C)cc1	none (no result: tim10-1 inh, tim23-1 inh, TIM10 inh, Mdm2 MdmX PPI)
COc1ccc(NC(=O)c2ccc3c(c2)S(=O)(=O)N=C2CCCCCN23)cc1S(N)(=O)=O	none (no result: tim10-1 inh, tim23-1 inh, TIM10 inh, Mdm2 MdmX PPI)
NC(=O)NCCCC(NC(=O)c1ccc(C#CC2(O)CCCCC2)cc1)C(=O)O (centres undefined)	Mdm2 MdmX PPI 61 | Mdm2-MdmX conf inactive
COc1ccc(C2CC(c3cccc(Cl)c3)=NN2c2ccc(S(N)(=O)=O)cc2)cc1 (centres undefined)	Mdm2 MdmX PPI 67.7 | Mdm2-MdmX conf inactive
CCOC(=O)c1c(CSc2nc(C)cc(C)c2C#N)n(C)c2cc(Br)c(OC(C)=O)cc12	Mdm2 MdmX PPI 72 | Mdm2-MdmX conf inactive
O=C(Nc1nc(-c2cccc3ccccc23)cs1)c1ccc2c(c1)S(=O)(=O)c1ccccc1C2=O	Mdm2 MdmX PPI 95.4 | Mdm2-MdmX conf inactive
CCC(=O)Nc1ccc(S(=O)(=O)NC[C@H]2O[C@@H](n3cc(C)c(=O)[nH]c3=O)C[C@@H]2O)cc1	none (no result: tim10-1 inh, tim23-1 inh, TIM10 inh, Mdm2 MdmX PPI)
CCCCn1c(NC(=O)c2ccco2)c(S(=O)(=O)c2ccc(C)cc2)c2nc3ccccc3nc21	none (no result: tim10-1 inh, tim23-1 inh, TIM10 inh, Mdm2 MdmX PPI)
COc1ccccc1Nc1nc(-c2ccc3c(c2)NC(=O)CO3)cs1	none
CCCCn1c(-c2ccc(C(C)(C)C)cc2)nc2cc3[nH]c(=O)c(C(C)C)nc3cc21	Mdm2 MdmX PPI 63.7 | Mdm2-MdmX conf inactive
O=C(O)c1cn(-c2ccccc2)nc1-c1ccncc1	none
CCOC(=O)C1=C(C)N=c2s/c(=C\c3cccc(OCC(=O)O)c3)c(=O)n2C1c1ccccc1OC (centres undefined)	none
O=C(CSc1nc2ccccc2c(=O)n1CCCN1CCOCC1)Nc1ccccc1OC(F)F	none
Cn1cc(CN2CCC(C(=O)NC(c3ccc(F)cc3)c3ccc4ccccc4n3)CC2)c2ccccc21 (centres undefined)	none (no result: tim10-1 inh, tim23-1 inh, TIM10 inh, Mdm2 MdmX PPI)
COc1ccc(CN(CCCn2cnc3c(OC)ncnc32)CCCn2cnc3c(OC)ncnc32)cc1	none (no result: tim10-1 inh, tim23-1 inh, TIM10 inh, Mdm2 MdmX PPI)
CN(C)CCCNc1cc(-c2ccccc2)nc2cc(-c3cccc(F)c3)nn12	Mdm2 MdmX PPI 63 | Mdm2-MdmX conf inactive | Full FLuc ctr 51
O=C(Cc1cccc2c(=O)cc(-c3ccccc3)oc12)OCCN1CCOCC1	none (no result: tim10-1 inh, tim23-1 inh, TIM10 inh, Mdm2 MdmX PPI)
c1coc(CNc2nc(N3CCCCC3)nc3ccccc23)c1	Mdm2 MdmX PPI 52 | Mdm2-MdmX conf inactive
CC1=[N+](C)c2ccc3ccccc3c2C1(C)C	Mdm2 MdmX PPI 85.6 | Mdm2-MdmX conf 69.2 | Full FLuc ctr inactive
CN1C(=O)NC(c2ccccc2)(C(F)(F)F)S/C1=C(/C#N)c1nnc(N2CCOCC2)n1-c1ccccc1 (centres undefined)	Mdm2 MdmX PPI 50 | Mdm2-MdmX conf inactive
COc1ccc(CCN2C(=O)COc3ccccc3C2C(=O)Nc2ccc3c(c2)OCCO3)cc1OC (centres undefined)	none (no result: tim10-1 inh, tim23-1 inh, TIM10 inh, Mdm2 MdmX PPI)
Cc1ccc(Cl)cc1Nc1nc(-c2sc(NC(=O)c3ccco3)nc2C)cs1	Mdm2 MdmX PPI 81 | Mdm2-MdmX conf inactive
O=C(NC(CSCc1ccccc1)C(=O)N/N=C/c1ccc(O)cc1O)c1ccc([N+](=O)[O-])cc1 (centres undefined)	Mdm2 MdmX PPI 65.0 | Mdm2-MdmX conf 74.0 | Full FLuc ctr inactive
COc1cccc(N2CCN(C(=O)c3ccc(CS(=O)c4ccccc4Cl)o3)CC2)c1 (centres undefined)	Mdm2 MdmX PPI 70.1 | Mdm2-MdmX conf 50.8 | Full FLuc ctr 102.2
COc1ccc2c(c1)O[C@H](c1ccc3c(c1)OCO3)[C@@H](OC(=O)N[C@H](C)C1CCCCC1)C2=O	Mdm2 MdmX PPI 59.4 (no result: MPTP inh) | Mdm2-MdmX conf inactive
CCCS(=O)(=O)NC(=O)C1(C)CCN(C(=O)c2ccc3ccccc3c2)C1 (centres undefined)	none (no result: tim10-1 inh, tim23-1 inh, TIM10 inh, Mdm2 MdmX PPI)
Cc1ccc(CC(=O)NCc2ccc(F)cc2)cc1	Mdm2 MdmX PPI 58.1 | Mdm2-MdmX conf 48.0 | Full FLuc ctr 59.3
Cc1c(Cl)cccc1NC(=O)CSc1sc2c(O)cc(=O)[nH]c2c1C#N	none
COC(=O)c1ccc(COc2ccc(-c3nnn(CC(N)=O)n3)cc2)cc1	Mdm2 MdmX PPI 55.6 | Mdm2-MdmX conf inactive
Cc1ccc(C(C)C)c(OCc2nn(CC(=O)c3ccc(Cl)cc3)c3[n+]2CCCCC3)c1	Mdm2 MdmX PPI 97.1 | Mdm2-MdmX conf 73.7 | Full FLuc ctr inactive
Cc1cccc(NS(=O)(=O)c2ccc(C)c(C(=O)OCC(=O)Nc3cc(C)on3)c2)c1	Mdm2 MdmX PPI 88.1 | Mdm2-MdmX conf 75.5 | Full FLuc ctr inactive
Cc1cc(C(=O)COC(=O)c2ccc3c(c2)OCO3)c(C)n1CC1CCCO1 (centres undefined)	none
CCOC(=O)c1sc(=NC(=O)c2ccc(S(=O)(=O)N(C)c3ccccc3)cc2)n(C)c1C	Mdm2 MdmX PPI 63 | Mdm2-MdmX conf inactive
CNC(=O)OCc1snc(-c2ccccc2)c1COC(=O)NC	none (no result: tim10-1 inh, tim23-1 inh, TIM10 inh, Mdm2 MdmX PPI)
CCOC(=O)C1=CCN(S(=O)(=O)c2ccc(F)cc2)C1c1ccc(Cl)c(Cl)c1 (centres undefined)	none (no result: tim10-1 inh, tim23-1 inh, TIM10 inh, Mdm2 MdmX PPI)
CCNC(=O)C1CCCN(Cc2cc(C(F)(F)F)ccc2Cl)CC1 (centres undefined)	none (no result: tim10-1 inh, tim23-1 inh, TIM10 inh, Mdm2 MdmX PPI)
Brc1ccc2ncnc(NCc3ccco3)c2c1	Mdm2 MdmX PPI 57 | Mdm2-MdmX conf inactive
Cc1nnc2ccc(-c3ccc(NS(=O)(=O)c4ccccc4F)cc3)nn12	none
NC(N)=N/N=C/c1ccc(Br)cc1	Mdm2 MdmX PPI 54 | Mdm2-MdmX conf 58 | Full FLuc ctr 57
COC(=O)COc1ccc(S(=O)(=O)N2CCCCCC2)cc1C	none

Compound activity: PubChem, Sanford-Burnham Center for Chemical Genomics
